Source: PubChem BioAssay AID743343 (Broad Institute, 2014)
Potency and affinity values are given separately. The source made the active and inactive calls. How the calls were made is not given here.

Test system: Drosophila melanogaster bursicon receptor LGR2 (rickets)
Assay: LGR2 antagonists, dose response, cell-based, HEK293, CRE-luciferase reporter, cherry pick, set 2 (AID 743343)
Settings: bursicon-induced cAMP antagonist; series mostly up to 35 µM

outcome, inactive:
COc1ccccc1C=NNC(=O)c1ccncc1
CCCCC(=O)N(C)c1c(C)nc2ccc(C(=O)N3CCCCC3)cn12
Cn1c(=O)c2cc(NC(=O)NCc3ccccc3)ccc2n1C/C=C/c1ccccc1
O=C(C[C@H]1CC[C@H](NS(=O)(=O)c2cccc(F)c2)[C@@H](CO)O1)N1CCCCC1
COc1ccc(-c2nc(N)n(C(=O)c3cccs3)n2)cc1
C[C@@H]1CN([C@H](C)CO)C(=O)Cc2cc(NC(=O)Nc3ccc(F)cc3)ccc2O[C@@H]1CN(C)CC1CCCCC1
COc1ccccc1CNS(=O)(=O)c1ccc(N2CCCC2)cc1Br
Cc1noc(C)c1S(=O)(=O)Nc1cccc2c1O[C@H](CN(C)C(=O)Nc1ccc(F)cc1)[C@H](C)CN([C@H](C)CO)C2=O
CC(=O)c1ccc(S(=O)(=O)N2CCC(NC(=O)Nc3cccc(F)c3)CC2)cc1
Cc1cccn2c(CNCC3(c4ccccc4)CCCC3)c(C(=O)N3CCOCC3)nc12
C[C@H](CO)N1C[C@H](C)[C@H](CN(C)C(=O)CN2CCOCC2)Oc2ncc(C#CCN(C)C)cc2C1=O
OC[C@H]1[C@@H](c2ccc(-c3ccc(F)cc3)cc2)[C@@H]2CN(Cc3ccccn3)CCCCN12
CCOC(=O)c1c(C)n(C)c2ccc(OCC(O)CNCCc3ccccc3)cc12 (centres undefined)
C[C@@H]1CN([C@@H](C)CO)S(=O)(=O)c2ccc(C3=CCCC3)cc2O[C@H]1CN(C)C(=O)c1ccccc1
Cn1nnnc1SCC(=O)N1CCN(C(=O)c2ccco2)CC1
C[C@H]1CN([C@@H](C)CO)C(=O)Cc2cc(NC(=O)Nc3ccc(F)cc3)ccc2O[C@H]1CN(C)CC1CCCCC1
CC(=O)Nc1cccc(-c2ccnc3c2CC(C(=O)NCc2cccnc2)O3)c1 (centres undefined)
COc1ccccc1CCn1cnc(-c2ccccc2OC)c1C(C)C
CC[C@H](CO)Oc1cc(NCc2ccc(Cl)c(Cl)c2)c2ncn(C(C)C)c2c1
O=C(Cc1ccncc1)NCC[C@H]1CC[C@H](NC(=O)C2CCCC2)[C@H](CO)O1
O=C(NCc1ccco1)c1cc(NS(=O)(=O)c2cccc([N+](=O)[O-])c2)ccc1O
O=[N+]([O-])c1ccc(-c2cnc(SC(c3ccccc3)c3ccccc3)[nH]2)cc1
COc1cc(NC2CCCCC2O)c2nc(-c3ccc(Cl)cc3)ccc2c1 (centres undefined)
COc1cccc(-c2ccc(C3[C@@H]4CN(C(=O)C5CC5)C[C@H]3N4)cc2)c1 (some centres undefined)
